The structures appear in SMILES notation. Inconclusive results are not listed. A number with no mark means an inactive call. Calls of active or inactive are those of the source. Calls come from the whole dose curve; as a rule, active = well fitted cell-killing curve with a large enough effect; inconclusive = small, poorly fitted or top-dose-only effect; inactive = flat fitted curve, though single readings scatter.

The values that follow come from PubChem BioAssay (NCATS).
Potency is the fitted concentration of half-maximal effect.

The assay can be described thus: Cell Viability - LYMP2-022 (AID 987).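 For viability change, negative = cytotoxic: 0% = DMSO alone and full effect = tetraoctylammonium bromide at 92 µM.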 Note: nearly all actives have a fitted effect of over 55% in size. The note with it: LYMP2-022 lymphoblastoid cell viability; series mostly up to 92.2 µM; viability change, negative = cytotoxic: at the top concentration. An excerpt:
NIH Chemical Genomics Center [NCGC]
NIH Molecular Libraries Screening Centers Network [MLSCN]
National Institutes of Environmental Health Sciences [NIEHS]
National Toxicology Program [NTP]
We have developed a 1536-well cell-based assay for quantitative high throughput screening (qHTS) against a number of cell lines to determine in vitro cytotoxicity of small molecules. This particular assay uses a human lymphoblastoid cell line (LYMP2-022) purchased from Coriell Institute for Medical Research.
NCGC Assay Protocol Summary:
The CellTiter-Glo luminescent cell viability assay (Promega) is a homogeneous method to measure the number of viable cells in culture. The end point readout of this assay is based on quantitation of intracellular ATP, an indicator of metabolic activity, using the luciferase reaction. Luciferase catalyzes the oxidation of beetle Luciferin to oxyluciferin and light in the presence of ATP. The luminescent signal is proportional to amount of ATP present.
Using the CellTiter-Glo luminescent cell viability assay, the amount of cellular ATP was measured in the lymphoblastoid cell line with complete culture medium following compound treatment for 24 hours. The assay was performed in opaque white Kalypsys 1536-well plates. In the screen, tetraoctylammonium bromide was used as positive control. Library compounds were measured for their ability to cause acute toxicity in the cell line, as reflected by a decrease in intracellular ATP levels, in a concentration-dependent manner. […] AC50 values were determined from concentration-response data modeled with the standard Hill equation.
qHTS protocol for CellTiter Glo lymphoblastoid cellular assay
[Step] [Parameter] [Value] [Description]
1. Reagent; 5 uL; 2500 lymphoblastoid cells/well
2. Time; 5 hr; 37 C incubation
4. Controls; 23 nL; Tetraoctylammonium bromide 6.4pM to 92 uM
5. Time; 24 hr; 37 C incubation
6. Reagent; 5 uL; CellTiter Glo reagent
7. Time; 30 min; Room Temperature
8. Detection; Luminescence; Viewlux plate reader
Keywords: cell viability, cytotoxicity, lymphoblastoid cell line, luminescence, NTPHTS, NTPHTS_NCGC, NIEHS, DSSTox, MLSMR, MLSCN, NIH Roadmap, qHTS, NCGC
As for `Cc1ccc(Br)cc1`, the “viability change, negative = cytotoxic” value was -2.11%.
Same read-out and setting: the figure for `CC(=O)Nc1ccccc1C` is -10.2%.
Consider `CCCCC/C=C/C=C/C=O`, for which the Potency was 50.1 µM (active).
As for `O=C(O)c1ccc(Cl)cc1Cl`, the “viability change, negative = cytotoxic” value was -3.65%.
On the same count and under the same terms, the figure for `CC(C)(C)OCC1CO1` (stereo not given) is -7.65%.
Still for that read-out and setting: the figure for `ClCCl` is 4.96%; for `FC(F)(F)c1cccc(Cl)c1` it is 0.997%; for `CCCCCCO` it is -13.5%.
Same read-out and setting: the figure for `C1CCC2OC2C1` (stereo not given) is -15.6%; for `Cc1ccc2c(c1[N+](=O)[O-])C(=O)c1ccccc1C2=O` it is -26.6%; for `CCCCN(CCO)CCCC` it is -14.1%.
For the molecule `CC(=C/C=C/C(C)=C/C=C/C=C(C)/C=C/C=C(C)/C=C/C(=O)O)/C=C/C(=O)O`, the “viability change, negative = cytotoxic” value was -19.6%.
Still for that read-out and setting: the figure for `Cc1ccc(C(C)(C)C)cc1` is -12.8%; for `ICCc1ccccc1` it is -3.3%; for `Cc1ccc2oc(=O)ccc2c1` it is -10.9%.
The same measure, in the same setting: the figure for `CCOCCO` is -7.13%; for `C=CCCCC` it is -19.4%.
Turning to `C=CC(=O)OCCCC`, the “viability change, negative = cytotoxic” value was -8.67%.
On the same count and under the same terms, the figure for `O=C(O)CNC(=O)c1ccc([N+](=O)[O-])cc1` is 0.715%; for `CC(C)(C)c1ccc(OCC2CO2)cc1` (stereo not given) it is -25.3%.
With `Cc1ccc2ncccc2c1`, the “viability change, negative = cytotoxic” value is -2.68%.
Consider `CC(=O)c1nccs1`, for which the “viability change, negative = cytotoxic” value is 5.03%.
Still for that read-out and setting: with `C=C(C)C1CC=C(C)C(OC(C)=O)C1` (stereo not given) the figure was -1.74%.
Same read-out and setting: the figure for `CC(C)Nc1ccccc1` is -1.11%; for `Nc1cccc(O)c1` it is -6.76%; for `CC/C=C1/OC(=O)c2ccccc21` it is -9.71%.
Consider `Cc1ccc2cccnc2c1`, for which the “viability change, negative = cytotoxic” value was -5.52%.
On the same count and under the same terms, the figure for `CCN(C(=O)N(CC)c1ccccc1)c1ccccc1` is -17.7%; for `C1CCOC1` it is -10.8%.
On the same count and under the same terms, with `C=C(C)C(=O)OCCCCCC` the figure was 2.25%; with `CC(=O)Nc1ccc(C)cc1`, -4.22%; with `COC(=O)c1ccccc1`, 1.95%.
On the same count and under the same terms, the figure for `Cc1ccc([N+](=O)[O-])c(N)c1` is -13.7%; for `Nc1cc(Cl)c([N+](=O)[O-])cc1O` it is -19.8%; for `COc1cccc2sc(N)nc12` it is -8.2%.
Regarding `CC(C)=CCl`, the “viability change, negative = cytotoxic” value was -1.61%.
Still for that read-out and setting: with `CCCCCNCCCCC` the figure was -7.9%; with `CNc1ccc([N+](=O)[O-])cc1`, -3.88%.
Same read-out and setting: the figure for `C[C@@H]1CC2(OC[C@]3(C)O[C@H]23)O[C@H]2C[C@@]3(C)[C@@H]4CC[C@H]5C(C)(C)C(O[C@@H]6OC[C@@H](O)[C@H](O)[C@H]6O)CC[C@@]56C[C@@]46CC[C@]3(C)[C@@H]12` (stereo not given in full) is -26.6%; for `CCCC(Cl)CCCC(Cl)CCC(Cl)CCC(Cl)CCC(Cl)CCCC(Cl)CCC` (stereo not given) it is -15.7%.
